Results reported in PubChem BioAssay AID652015 (National Center for Advancing Translational Sciences (NCATS), 2013).
Inconclusive results are not listed. Activity calls are given as the source filed them. Calls follow the shape of the dose curve; as a rule, active = well fitted inhibition curve with a large enough effect; inconclusive = small, poorly fitted or top-dose-only effect; inactive = no such curve, though single readings can be large or run the other way.

The compounds below were run against Coelenterazine h 2-monooxygenase (Renilla reniformis) (UniProt P27652) (assay: qHTS Assay for Inhibitors of Sea Pansy Luciferase from the GSK Published Protein Kinase Inhibitor Set). Settings: purified Renilla luciferase, luminescence; series mostly up to 57.5 µM.
Procedure, shortened: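 Purified R. reniformis luciferase (1 nM final) with 5 uM coelenterazine h in 50 mM Tris acetate pH 7.5, 100 uM NaCl, 0.01% Tween-20, 0.05% BSA. A titration, about 60 uM to 300 pM; luminescence read after about 2 min.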

Chain of Coelenterazine h 2-monooxygenase (Renilla reniformis) (P27652 whole entry, looked up): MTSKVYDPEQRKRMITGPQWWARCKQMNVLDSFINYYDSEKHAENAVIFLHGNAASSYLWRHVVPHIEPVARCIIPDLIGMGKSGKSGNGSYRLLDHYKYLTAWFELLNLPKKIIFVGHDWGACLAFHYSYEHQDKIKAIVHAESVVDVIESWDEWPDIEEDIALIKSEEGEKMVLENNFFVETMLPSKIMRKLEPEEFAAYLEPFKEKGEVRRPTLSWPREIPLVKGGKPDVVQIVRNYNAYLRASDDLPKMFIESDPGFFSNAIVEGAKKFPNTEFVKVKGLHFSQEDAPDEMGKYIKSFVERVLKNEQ

Potency, inactive:
CS(=O)(=O)CCNCc1ccoc1-c1ccc2ncnc(Nc3ccc(OCc4ccccc4)cc3)c2c1, CN1CCC(n2cnc(-c3ccc(F)cc3)c2-c2ccnc(Nc3ccccc3)n2)CC1, COc1ccc(-c2cc(-c3cn[nH]c3-c3ccccn3)ccn2)cc1, CN(C)CCCn1c(-c2nonc2N)nc2cnccc21, COc1ccc2c(-c3ccnc(Nc4cccc(OC(F)(F)F)c4)n3)cnn2n1, c1cc(-c2cnn3nc(N4CCOCC4)ccc23)nc(NC2CC2)n1, CCS(=O)(=O)c1ccc(OC)c(Nc2ncc(-c3cccc(-c4ccccc4F)c3)o2)c1, CS(=O)(=O)CCNCc1ccc(-c2ccc3ncnc(Nc4ccc(OCc5cccc(C(F)(F)F)c5)cc4)c3c2)o1, O=C1NC(=O)C(c2ccc(Cl)cc2)=C1Nc1ccc(Cl)c(C(=O)O)c1, O=C(OC1CNC(C#Cc2cc3ncnc(Nc4ccc5c(cnn5Cc5ccccc5)c4)c3s2)C1)N1CCOCC1 (centres undefined), NCc1ccc(-c2nc(-c3ccc(Cl)c(O)c3)c(-c3ccncc3)[nH]2)cc1, COc1cccc(Nc2nccc(-c3cnn4ncccc34)n2)c1, Cc1ccc(NC(=O)c2ccoc2)cc1-c1ccc(C(=O)NCC2CC2)cc1, COC(=O)Nc1nc2ccc(Oc3ccc(NC(=O)Nc4cc(C(F)(F)F)ccc4F)cc3)cc2s1, Cc1ccc2c(-c3ccnc(Nc4ccc5c(c4)OCCO5)n3)c(-c3ccc(C(F)(F)F)cc3)nn2n1, COc1cc(C)c(NC(=O)CN(C)C)cc1Nc1nc(Nc2cccc(F)c2C(N)=O)c2cc[nH]c2n1, O=C(Nc1ccc(Oc2ccc3nc(NC(=O)c4ccccc4)[nH]c3c2)cc1)Nc1cc(C(F)(F)F)ccc1F, CNC(=O)c1cncc(C=Cc2ccccc2C)c1, CC1=C(C(=O)Nc2ccc3n[nH]c(C)c3c2)C(c2ccc(C(F)(F)F)cc2)CC(=O)N1 (centres undefined), CC1=C(C(=O)Nc2ccc3[nH]ncc3c2)C(c2ccc(F)cc2)N=C(c2ccc(C(F)(F)F)nc2)N1 (centres undefined), NS(=O)(=O)c1ccc(N=Nc2c(O)[nH]c3cccc(CCc4ccncc4)c23)cc1, Nc1nc(-c2ccc(F)cc2)c(-c2ccc3ncccc3n2)s1, COc1cc(Nc2ncc3c(C)nc(-c4cccc(C(F)(F)F)c4)n3n2)cc(OC)c1OC, COC(=O)Nc1nc2ccc(S(=O)(=O)c3ccc(NC(=O)Nc4cc(C(F)(F)F)ccc4F)cc3)cc2[nH]1, Cc1cc(O)cc(C)c1C=Cc1cncc(C(=O)N(C)C)c1, Fc1ccc(-c2ncn(CCCN3CCOCC3)c2-c2ccncc2)cc1, COc1cccc(-n2ncc3c(NN=Cc4ccncc4)ncnc32)c1, Fc1ccc(-c2nn3ncccc3c2-c2ccnc(Nc3ccc4c(c3)OCCO4)n2)cc1, CN(C)CCCNc1nccc(-c2c(-c3ccc(F)cc3)nn3cc(C(F)(F)F)ccc23)n1, Fc1cccc(COc2ccc(Nc3ncnc4cc(-c5ccc[nH]5)sc34)cc2Cl)c1, Cc1cc(-c2ccco2)cc(C)c1C=Cc1cncc(-c2nn[nH]n2)c1, N#Cc1c(NC(=O)c2cccc3ccccc23)sc2c1CCCC2, Nc1ccc(C#Cc2cncnc2Nc2ccc(OCc3cccc(F)c3)c(Cl)c2)cc1, Cc1nnc(-c2ccc(C)c(-c3ccc(C(=O)NCc4ccc(Cl)cc4)cc3)c2)o1, COc1ccc2ncn(-c3cc(OC(C)c4ccccc4Cl)c(C(N)=O)s3)c2c1 (centres undefined), c1ccc(COc2ccc(Nc3ncnc4ccc(-c5ccco5)cc34)cc2)cc1, COC(=O)Nc1nc2ccc(Sc3ccc(NC(=O)Nc4cc(C(F)(F)F)ccc4F)cc3)cc2[nH]1, N#Cc1c(NC(=O)c2ccccc2F)sc2c1CCCC2, CCS(=O)(=O)c1ccc(OC)c(Nc2ncc(-c3cccc(F)c3)o2)c1
